The values below come from PubChem BioAssay (NCATS).

SMILES strings stand for the structures. Values joined by “and” are separate entries in the source; they are usually repeats but may differ in a detail not shown here. Equal values may be shown once. Inconclusive results are not listed. Values without a mark were called inactive. Active and inactive are the calls of the source. Calls come from the whole dose curve; as a rule, active = well fitted inhibition curve with a large enough effect; inconclusive = small, poorly fitted or top-dose-only effect; inactive = flat fitted curve, though single readings scatter.

Assay [1] concerns CRL-7250. Description: Cytotoxic Profiling of Annotated Libraries Using Quantitative High-Throughput Screening (AID 1296008). Conditions: Five cell lines viability, CellTiter-Glo ATP luminescence, 48-72 h; max response: hits give low values. An outline of the steps:
(§1)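 Cells exposed to compounds for 48 or 72 hr at 37 degrees Celsius. Viability read as ATP-coupled luminescence with CellTiter-Glo after 10 min at room temperature.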
A general note: ATP-based viability assays read luminescence as a measure of living cells.

The subject of assay [2] is KB-3-1. The description is as above. The note with it: Five cell lines viability, CellTiter-Glo ATP luminescence, 48-72 h; max response: hits give low values. An outline of the steps: as §1
Assay [3] has as its system NIH3T3. The assay is described as above. Conditions: Five cell lines viability, CellTiter-Glo ATP luminescence, 48-72 h; max response: hits give low values. The procedure, abridged:
as §1

Assay [4] concerns MCC-13. Briefly: qHTS assay to identify novel small-molecules to repurpose for Merkel cell carcinoma treatment (AID 1296009). The note with it: MCC and control cell lines, CellTiter-Glo viability, 72 h; series mostly up to 46 µM. The procedure, abridged:
(§2)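 Dose-response viability screen; 72 hr exposure at 37 degree celsius; CellTiter-Glo added, 10 min room temperature, luminescence read; RLUs scaled between no-cell and DMSO wells.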

The subject of assay [5] is MCC-26. The description is as above. The note with it: MCC and control cell lines, CellTiter-Glo viability, 72 h; series mostly up to 46 µM. An outline of the steps: as §2
Assay [6] has as its system HEK293. Description: Cytotoxic Profiling of Annotated Libraries Using Quantitative High-Throughput Screening (AID 1296008). Conditions: Five cell lines viability, CellTiter-Glo ATP luminescence, 48-72 h; max response: hits give low values. An outline of the steps:
as §1

Assay [7] concerns HaCat. Described as above. Conditions: Five cell lines viability, CellTiter-Glo ATP luminescence, 48-72 h; max response: hits give low values. An outline of the steps:
as §1

The subject of assay [8] is HACAT. Description: qHTS assay to identify novel small-molecules to repurpose for Merkel cell carcinoma treatment (AID 1296009). The note with it: MCC and control cell lines, CellTiter-Glo viability, 72 h; at 44.8 µM (top of the series) unless noted. The procedure, abridged: as §2
% is set by controls: 0 for no effect and ±100 for the full control effect; potency is the fitted concentration of half-maximal effect.
Note: nearly all actives have a fitted effect of over 60% in size.

With `CCCC1OC2C[C@@H]3[C@H]4CCC5=CC(=O)C=C[C@]5(C)[C@H]4C(O)C[C@]3(C)[C@]2(C(=O)CO)O1` (stereo not given in full), the figures for the max response in assay [1], in assay [2] and in assay [3] were -14.4%, -2.26% and -21.2%, respectively. Besides, the Potency entry in assay [4] and in assay [5] was “inactive” throughout.

As to `COc1cc2nc(-c3cc(F)ccc3O)nc(N[C@@H]3CNC[C@@H]3C(C)(C)O)c2cc1OC`, the Potency in assay [6] was 14.8 µM (active); in assay [7], 26.4 µM (active); in assay [2] it was 16.6 µM (active); in assay [4], 20.9 µM (active).

For the molecule `O=C(Nc1cccc(Cl)c1)Nc1ncc(CCNc2ncnc3ccsc23)s1`, the results for the Potency in assay [6] and in assay [7] were 16.6 µM (active) and 2.09 µM (active), respectively. Moreover, in assay [5], the Potency result is “inactive”.

Take `CC(C)(O)CC(=O)NCCn1ccc2ncnc(Nc3ccc(Oc4cccc(C(F)(F)F)c4)c(Cl)c3)c21`: the Potency in assay [6] was 16.6 µM (active); in assay [7], 372 nM (active) and 3.66 µM (active). Also, the Potency entry in assay [4] and in assay [5] was “inactive” throughout.

Take `NS(=O)(=O)c1ccc(Nc2nc(OCC3CCCCC3)c3[nH]cnc3n2)cc1`: the Potency is 18.4 µM (active) in assay [6] and 14.8 µM (active) in assay [2]. The max response in assay [7] is -17.9%. The Potency result in assay [4] and in assay [5] was “inactive” each time.

As for `C[C@H]1[C@H](O)O[C@@H]2O[C@@]3(C)CC[C@@H]4[C@H](C)CC[C@@H]1[C@@]24OO3`, the figures for the Potency in assay [6] and in assay [2] were 3.32 µM (active) and 20.9 µM (active), respectively. The max response in assay [7] was -7.84%. Further, the Potency entry in assay [5] was “inactive”.

As to `Nc1ccn([C@@H]2O[C@H](CO)[C@@H](O)[C@H]2O)c(=O)n1`, the max response in assay [6] is -76.5%. Also, the Potency in assay [7] is 29.6 µM (active); in assay [3] it was 0.526 µM (active).

With `Cc1ccc(NC(=O)Nc2cc(C(F)(F)F)ccc2F)cc1Nc1ccc2c(c1)NC(=O)C2=Cc1ccc[nH]1`, the results for the Potency in assay [6], in assay [2] and in assay [3] were 11.8 µM (active), 9.35 µM (active) and 16.6 µM (active), respectively.

Take `CNc1nc(-c2ccc3c(N)n[nH]c3c2)cc(N2C[C@@H](C(=O)NC3CCCCC3)CC[C@@H]2C)n1`: in assay [6], the Potency was 7.43 µM (active). The max response in assay [7] was -5.08%. Also, the Potency entry in assay [4] and in assay [5] was “inactive” in each case.

Regarding `CN(C)N=Nc1nc[nH]c1C(N)=O`, the figures for the Potency in assay [6], in assay [7] and in assay [2] were 3.72 µM (active), 18.7 µM (active) and 4.69 µM (active), respectively. Also, in assay [3], the max response was -2.97%. Further, the Potency result in assay [4] and in assay [5] was “inactive” throughout.

Turning to `NC1(C(=O)N[C@@H](CCO)c2ccc(Cl)cc2)CCN(c2ncnc3[nH]ccc23)CC1`, in assay [6], the Potency is 469 nM (active) and 517 nM (active). The max response in assay [7] is -16.7%; in assay [2], -18% and -7.12%; in assay [3] it was -1.34%. The molecule was classed as inactive in assay [3]. Further, the Potency result in assay [4] and in assay [5] was “inactive” in each case.

On to `C#CCN(C)CC1=Cc2ccccc2Oc2ccccc21`, for which the max response in assay [1] was -16.4%; in assay [2], -4.88%; in assay [3], -28.1%. Moreover, the Potency result in assay [4] and in assay [5] was “inactive” throughout.

With `CCC[C@H](Nc1nc(-c2ccc(NC(=O)NCC)c(OC)c2)ncc1C)c1cccnc1`, the max response in assay [6] is -101%; in assay [3] it was -76.8%. Further, the Potency in assay [2] was 0.0047 µM (active); in assay [4], 0.0469 µM (active).

On to `CN1CCN(c2cccc(Nc3nc4c(-c5ccc(S(C)(=O)=O)cc5)cccn4n3)c2)CC1`, for which the Potency in assay [6] was 9.2 µM (active); in assay [7], 14.8 µM (active) and 5.17 µM (active). Moreover, the molecule was classed as inactive in assay [2]. The max response in assay [3] is -10.8% and -33.2%. The Potency result in assay [4] and in assay [5] was “inactive” each time.

Take `Cc1nn(Cc2ccccc2Cl)c(C)c1CN(C)CC(O)COc1ccc(Cl)cc1` (stereo not given): the Potency in assay [6] was 18.7 µM (active). The Potency entry in assay [4] and in assay [5] was “inactive” each time.

Consider `CCN(CCO)CCCOc1ccc2c(Nc3cc(CC(=O)Nc4cccc(F)c4)[nH]n3)ncnc2c1`, for which the max response in assay [1] is -19.9%; in assay [2], -29.8%; in assay [3] it was -28.4%. Moreover, the Potency entry in assay [4] and in assay [5] was “inactive” each time.

As for `CC(C)(C)c1[nH]cnc1C=c1[nH]c(=O)c(=Cc2ccccc2)[nH]c1=O`, the Potency was 0.0038 µM (active) in assay [1], 2.41e-05 µM (active) in assay [2] and 0.0076 µM (active) in assay [4]. Also, the max response in assay [3] was -78.6%.

As to `CO[C@H]1O[C@@H]2O[C@@]3(C)CC[C@@H]4[C@@H](C)CC[C@@H]([C@H]1C)[C@@]24OO3`, the max response in assay [7] is -9.33%. Also, the result in assay [2] and in assay [3] was inactive. The Potency result in assay [4] and in assay [5] was “inactive” in each case.

On to `CNC(=O)c1cc(Oc2ccc(NC(=O)Nc3ccc(Cl)c(C(F)(F)F)c3)c(F)c2)ccn1`, for which the molecule was called inactive in assay [7] and in assay [8]. In addition, the max response in assay [2] was 1.15%; in assay [3], -27%. In addition, the Potency result in assay [5] is “inactive”.

Consider `OC(c1cc(C(F)(F)F)nc2c(C(F)(F)F)cccc12)C1CCCCN1` (stereo not given), for which the result in assay [7] and in assay [8] was inactive. The Potency result in assay [4] and in assay [5] was “inactive” in each case.

Consider `COc1ccc(-c2oc3c(CC=C(C)C)c(O)cc(O)c3c(=O)c2O)cc1`, for which the outcome in assay [7], in assay [3] and in assay [8] was inactive. In addition, the max response in assay [2] was 6.49%. For the same molecule, the Potency entry in assay [4] and in assay [5] was “inactive” in each case.
